# High-throughput results as filed in PubChem.
# A selection: hits, their analogues and other compounds. The true share with any hit is near 5.3%.
# Mot1-301 SUMO: inhibitors of SUMOylation pathway: yeast Mot1-301 growth rescue; S. cerevisiae Mot1-301 growth rescue, ATP luminescence, 38.5C; percent above DMSO median, 100 means doubled; growth rescue, % at 18.8 µM; 320,000 tested, 1% active;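 active means every valid replicate shows activation above 250% relative to neutral control wells; inactive means the rest, any valid replicate at or below 250%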
# ALR H2O2 inh: blocks human ALR sulfhydryl oxidase activity. P55789. purified ALR, DTT oxidation, H2O2 HRP-luminol luminescence. inhibition, % (test concentration not listed). 290,000 tested, 3.8% active. AID 485317;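 active means mean replicate inhibition above about 79%, with every replicate also reaching it, limit read from the data; inconclusive means only one of the two criteria met; inactive means mean below limit and not every replicate reaching it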
# Target sequence (P55789 whole entry, looked up): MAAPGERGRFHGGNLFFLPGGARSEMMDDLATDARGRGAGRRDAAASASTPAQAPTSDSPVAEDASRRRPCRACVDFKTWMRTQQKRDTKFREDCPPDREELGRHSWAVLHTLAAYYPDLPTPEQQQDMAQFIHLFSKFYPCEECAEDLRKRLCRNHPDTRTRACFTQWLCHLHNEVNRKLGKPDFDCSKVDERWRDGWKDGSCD
# HIF act: HIF pathway transcriptional activation | U2OS HRE-luciferase reporter, luminescence; normalized: DMSO 0%, desferrioxamine 100% | activation, % at 7.5 µM (by protocol) | 300,000 tested, 0.32% active | AID 1910;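 active means mean activation of at least 10% of the iron chelator positive control signal, with at least half of replicates also reaching 10%; inconclusive means mean and replicate majority disagree about reaching 10%; inactive means mean and most replicates under 10%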
# PfM18AAP inh: blocks P. falciparum M18 aspartyl aminopeptidase | recombinant PfM18AAP, H-Glu-NHMec fluorogenic cleavage | inhibition, % at 7.35 µM | 290,000 tested, 1.2% active;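 active means inhibition above the campaign mean inhibition over all tested compounds plus 3 SD, cut at about 28% in these data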
# Numbers stand for hits; 0 = inactive; ? = inconclusive; - = not tested or not shown.
SMILES,Mot1-301 SUMO,ALR H2O2 inh,HIF act,PfM18AAP inh
CCCN1C=CC(=C/C=C(\C#N)C(=O)OCC)C=C1,0,99.4,0,0
CCOc1ccc(C(C)=O)cc1CN1c2ccc(S(N)(=O)=O)cc2CC1C (configuration not stated),0,78.9,0,0
O=C1CC(Nc2ccc(N3CCOCC3)cc2)C(=O)N1c1ccccc1F (configuration not stated),0,99.2,0,0
Cc1cc2nc(/N=C(\N)NC(=O)N3c4ccccc4Sc4ccccc43)nc(C)c2cc1C,0,92,-,0
N#Cc1ccc(C(=O)NC2CCCCCCC2)cc1,0,0,0,0
CN1C/C(=C\c2ccc(N3CCOCC3)cc2)C(=O)/C(=C/c2ccc(N3CCOCC3)cc2)C1,0,79,0,0
O=S(=O)(c1ccc(NC(=S)N2CCN(c3ccccc3F)CC2)cc1)N1CCOCC1,0,0,0,0
CCOc1cc(C(=S)N2CCCC2)ccc1O,0,-,0,0
O=[N+]([O-])c1ccc2[nH]c3c(c2c1)CCCC3,0,98,0,0
O=[N+]([O-])c1cccnc1N1CCN(c2ccc(F)cc2)CC1,0,98.4,0,0
Nc1cc(=O)[nH]c(SCC(=O)Nc2cccc([N+](=O)[O-])c2)n1,0,0,0,0
COCCNC(=O)/C(C#N)=C/c1cccc(/C=C(\C#N)C(=O)NCCOC)c1,0,0,0,0
Brc1cccc(CNc2nc3ccccc3n2CCN2CCOCC2)c1,0,0,0,0
Cc1ccc(C(=O)Nc2ccc3c(c2)nc2n3CCSC2)cc1,0,98.3,0,0
Cc1cccn2c(=O)c(C=O)c(NCc3ccccc3)nc12,0,0,0,0
O=C(N/N=C/c1cc(Br)ccc1O)C(c1ccncc1)N1CCOCC1 (configuration not stated),0,0,12,0
CN1CCN(C(=O)C2=C[C@@H](C3CCCCC3)C[C@@H](OCCCCO)O2)CC1,0,0,0,0
CN(C)C(=O)C(NC(=O)c1ccccc1)=C(Cl)Cl,0,0,0,0
CCCCc1c(O)nc(SCC(=O)c2ccccc2)n(-c2ccccc2)c1=O,0,0,0,0
Cc1ccccc1N(C(=O)CCC(=O)Nc1ccccn1)C(C(=O)NC(C)C)c1ccc(F)cc1 (configuration not stated),0,0,0,0
C(=Nc1ccc(N2CCOCC2)cc1)c1c[nH]c2ccccc12,0,99.1,0,0
C=CCn1c(C(C)NC(=O)c2cccc(C)c2)n[nH]c1=S (configuration not stated),0,93.0,0,0
Cc1cccc(NC(=O)C2CC(O)CN2C(=O)OCc2ccccc2)c1 (configuration not stated),0,0,0,0
Cc1cc(C)cc(NC(=S)N2C3CCCC2CC(NC(=O)C2CC2)C3)c1 (configuration not stated),0,-,0,0
COc1ccccc1C1CCN(c2cc(O)ccc2[N+](=O)[O-])CC1,0,0,0,0
SMILES,Mot1-301 SUMO,ALR H2O2 inh,HIF act,PfM18AAP inh
O=C(COc1ccccc1)c1cn(CC(=O)N2CCCC2)c2ccccc12,-,0,0,0
COc1nccnc1NS(=O)(=O)c1ccc(NC(=S)NC(=O)c2ccccc2)cc1,0,87.2,0,0
Cc1ccc(NC(=O)c2ccc3c(c2)CCN3S(C)(=O)=O)cc1C,0,0,0,0
CCOC(=O)c1c(NC(=O)CSc2nc3ccc(OC)cc3[nH]2)sc2c1CC(C)(C)NC2(C)C,0,0,0,-
COCc1cc(C)nc(OCC(=O)N/N=C/c2ccc(O)cc2)c1C#N,0,99.2,0,0
Clc1cccc(-c2ccc3ncnc(NCc4cccs4)c3c2)c1,0,0,-,-
Cc1cc2nc(-c3ccc(SCC(=O)N4CCN(C(=O)c5ccco5)CC4)nc3)[nH]c2cc1C,0,98.7,0,0
CC(C)(C)NC(=O)CCN(/N=C/c1ccccc1)C1=NS(=O)(=O)c2ccccc21,0,0,0,0
COc1ccc(C(=O)CCN2CCN(c3ccccc3F)CC2)cc1,616,-,0,0
CC(C)OCCCNC(=O)c1sc(=S)n(C)c1N,0,-,0,0
CCN(C(=O)COC(=O)c1cc([N+](=O)[O-])ccc1N1CCCCC1)C1CCS(=O)(=O)C1 (configuration not stated),0,0,0,0
COc1cc(NC(=O)Nc2ccc3c(c2)OCO3)cc(OC)c1OC,0,0,0,0
O=C(CSc1nnc(NC(=O)C2CC2)s1)NCc1ccccc1,0,0,0,0
O=C(CSCC(=O)N1CCCCC1)OCC(=O)c1c[nH]c2ccccc12,0,98.3,0,0
Cc1ccc(C(=O)NCCNS(=O)(=O)c2ccccc2[N+](=O)[O-])cc1,0,0,0,0
COC1(OC)N=C(NC(=O)Nc2ccccc2)C2(C#N)C(c3ccccc3)C12C#N (configuration not stated),0,99,0,0
CCN(CCNCC(O)COc1ccccc1C(C)C)c1cccc(C)c1 (configuration not stated),0,99.1,0,0
CCc1c(O)nc(SCC(=O)Nc2nc3ccccc3s2)n(C2CCCCC2)c1=O,0,92.2,0,0
COc1ccccc1OCC(=O)N/N=C1/SCC(=O)N1Cc1ccccc1,354,0,0,0
S=C1NC[C@H](CC2CCCCC2)N1CCc1cccc2ccccc12,0,-,0,-
COc1ccc(OCC(=O)NNC(=O)C(=O)Nc2ccccc2)cc1,0,0,-,-
S=C(NCCCc1ccccc1)Nc1ccccc1,0,0,-,0
O=C(COC(=O)CNS(=O)(=O)c1ccc(Br)cc1Cl)Nc1ccc(N2CCOCC2)cc1,0,99,0,-
O=C(Cn1ncc2c3ccccc3n(Cc3cccc(Cl)c3)c2c1=O)NCc1ccccn1,0,0,0,0
COCC(=O)NCCSc1c(C)[nH]c2ccccc12,0,86,0,0
SMILES,Mot1-301 SUMO,ALR H2O2 inh,HIF act,PfM18AAP inh
C=CCOc1ccccc1C(=O)/C=C1/C(=O)Nc2ccccc21,0,-,0,30.7
COc1cc(C2N(c3cccc(Cl)c3)C(=O)C3CCCN32)cc(OC)c1OC (configuration not stated),0,-,0,0
O=C(N/N=C/c1cccnc1)c1cccc(S(=O)(=O)N2CCCC2)c1,0,0,0,0
CN(Cc1ccccc1C#N)S(=O)(=O)c1cccs1,0,0,0,0
COc1ccc(Oc2c(-c3ccc(O)cc3O)n[nH]c2C)cc1,0,90,0,0
CC1CCN(CC(=O)NC(=O)NCc2ccccc2)CC1,332,0,-,0
COc1ccc(-c2nnc(SCC(=O)NC3CC3)o2)cc1,0,0,-,-
COc1cc(-c2ccc(NC(C)=O)c(OC)c2)ccc1NC(C)=O,0,-,0,0
O=C(Nc1cc(Cl)ccc1-n1cncn1)c1ccc([N+](=O)[O-])o1,0,0,0,-
N#Cc1ccccc1S(=O)(=O)N1CCN(C(=O)C2CCC2)CC1,0,0,0,-
CC(=O)N1CCC(N(CCCOC(C)C)S(=O)(=O)c2ccc([N+](=O)[O-])cc2)CC1,0,0,0,0
CC1CCc2c(sc(NC(=O)CSc3ncn[nH]3)c2C#N)C1 (configuration not stated),0,0,0,0
COCCNc1c(-c2ccc(OC)cc2)nc2ccc(Cl)cn12,0,99,0,0
O=C(O)CCC(=O)Nc1ccc2c(c1)Cc1cc(NC(=O)CCC(=O)O)ccc1-2,0,99.4,0,0
COc1ccc(NC(=O)CS(=O)CC(=O)Nc2cc(Cl)ccc2OC)cc1 (configuration not stated),0,0,0,0
Cc1ccc2nc(Cl)c(/C=N/NC(=O)c3ccccc3O)cc2c1,0,97,0,0
CC(C)NS(=O)(=O)c1ccc2c(c1)NCC2,0,99,0,0
